Experimental findings from PubChem BioAssay (NCI) are described below.

Structures are written as SMILES. About 83,000 compounds went through this panel and 20% of them were active in at least one assay; those are over-represented in the sample as a whole.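 Negative percent growth values reflect cell death: -40 means 40% of the cells present at the start died, and -100 means all died.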 The source made the active and inactive calls. The calls were made as follows: active = growth percent below 10; inactive = the rest.

The test system of this test is MDA-MB-468 breast. Briefly: NCI-60 one-dose screen, 48 h (100 = growth as untreated, 0 = no growth, -100 = all killed). To be noted: 10 µM unless noted.
As for `Cc1ccc2c(n1)C(=O)C(Cl)=C(Nc1ccc(N3CCN(C)CC3)cc1)C2=O`, the growth was -84.6% (active).

Turning to `COc1cccc(Nc2nc(SC)nc(-c3cccc([N+](=O)[O-])c3)c2C#N)c1`, the growth was 81.2% (inactive).

As for `Clc1cc2c(nn1)Nc1ccccc1S2`, the growth was 96.9% (inactive).

`NS(=O)(=O)c1ccc(Nc2nc(N/N=C/c3ccc4c(c3)OCO4)nc(Nc3ccccc3)n2)cc1`: the growth was 46.4% (inactive).

Regarding `COc1cc(/C=C2\C=C(c3ccc(F)cc3)N(Cc3ccccc3)C2=O)cc(OC)c1OC`, the growth is 49.9% (inactive).

Regarding `Cn1ccc(=Nc2ccc(NC(=O)c3ccc(N=c4ccn(C)c5ccc([N+](=O)[O-])cc45)cc3)cc2)cc1`, the growth was -2.24% (active).

For the compound `Oc1[nH]c2ccc(Cl)cc2c1N=Nc1nc(N=Nc2c(O)[nH]c3ccc(Cl)cc23)nc(N2CCOCC2)n1`, the growth is 23.6% (inactive).

For the compound `CCCCCCCCCCCCNc1ncnc2[nH]ncc12`, the growth was 55.7% (inactive).

In the case of `O=C1Nc2ccccc2Oc2ccc(S(=O)(=O)CC3CO3)cc21` (stereo not given), the growth is -5.7% (active).

For the compound `O=C(/C=C/c1ccc(B(O)O)cc1)/C=C/c1ccc(B(O)O)cc1`, the growth was 1.24% (active).

With `COC(=O)c1ccc2c(c1)c1c(C)c3ccncc3c(C)c1n2C`, the growth is 39.5% (inactive).

Turning to `N/C(=N\c1nc2ccccc2s1)NC(=O)Nc1ccccc1`, the growth is 31.4% (inactive).

Turning to `O=C1Nc2ccccc2/C1=C\c1nc(C2CCN(S(=O)(=O)c3ccc(F)cc3)CC2)n2ccccc12`, the growth is 70.6% (inactive).

In the case of `N#CSCC1CC(O)(c2ccccc2)C(c2ccccc2)C(c2ccc(F)cc2)O1` (stereo not given), the growth was -13.4% (active).

Turning to `Nc1cc2c3c(cccc3c1)C(=O)N(CCN1CCCC1)C2=O`, the growth was 40.2% (inactive).

With `CCCCNc1ccc2c3c1cccc3c(=O)n1c3ccccc3nc21`, the growth is -12.2% (active).

For `CCCC(O)Cn1ncc(C(=O)OCC)c1NC(=O)NCc1cccc(F)c1` (stereo not given), the growth was 97.3% (inactive).

As to `Cn1c(SCC(=O)Nc2ccc(-c3nc4ccc([N+](=O)[O-])cc4[nH]3)cc2)nc2ccccc2c1=O`, the growth is 56.5% (inactive).

As to `COc1ccc(OC)c(/C=C/c2nnc(Nc3ccc(Cl)cc3)o2)c1`, the growth was 66% (inactive).

For `COc1cc2c(c(OC)c1OC)-c1ccc(SC)c(=O)cc1[C@@H](NC1OC(CO)C(O)C(O)C1O)CC2` (stereo not given in full), the growth was 23.6% (inactive).

With `COc1cc(/C=C/C(=O)c2nc3cc(F)ccc3nc2C)cc(OC)c1OC`, the growth is 23.6% (inactive).

As to `CCOC(=O)c1c(C)nc2c(c1N)C(=O)C(=O)N2Cc1ccc(C(F)(F)F)cc1`, the growth was 77.8% (inactive).

As for `O=[N+]([O-])c1ccccc1N=Nc1ccc(O)cc1O`, the growth is 118% (inactive).

For the compound `CC(=O)Nc1ccc2c(c1)C(N1CC3CCC(CC3)C1)c1ccccc1-2` (stereo not given), the growth is 94% (inactive).

`S=C=Nc1ccc2ccccc2c1`: the growth is 97.3% (inactive).

In the case of `COc1cc(NC(N)=NCC(C)(C)COc2ccc(C(F)(F)F)cc2)cnc1C#N`, the growth was 19.6% (inactive).

Turning to `COc1ccc(C(=S)N2CCN(c3cccc(Cl)c3)CC2)cc1`, the growth was 88.4% (inactive).

Turning to `COc1cc(/C=N/NC(=O)c2ccccc2Nc2cccc(C(F)(F)F)c2)cc(OC)c1OC`, the growth is -20.8% (active).

For `CCN(CC)CCCOCCCNc1cc(OC)cc2cccnc12`, the growth was -6.79% (active).

With `N=c1c(S(=O)(=O)c2ccccc2)cc2c(=O)n3ccccc3nc2n1CC1CCCO1` (stereo not given), the growth is 121% (inactive).

As to `c1csc(-c2cnc3nonc3n2)c1`, the growth is 67.5% (inactive).

Regarding `Cc1ccc(-c2nc([P+](c3ccccc3)(c3ccccc3)c3ccccc3)c(Nc3ccccc3)o2)cc1`, the growth was -41.8% (active).

As to `O=C(/C=C/c1csc(Br)n1)NO`, the growth is 19% (inactive).

Take `Cc1ccc(-c2nc(/C=N/Nc3cc(C)nc4ccc(Br)cc34)c(C)o2)cc1`: the growth is -89% (active).

As for `NC(N)=NN=C(c1ccccc1)c1ccccc1`, the growth is -31.3% (active).

For `COc1ccc(CSc2nnc(SCC(=O)Nc3ccc(Cl)cc3)s2)cc1`, the growth is 91.1% (inactive).

Take `Oc1ccccc1C=NCC1CCC(CN=Cc2ccccc2O)CC1` (stereo not given): the growth is 74.4% (inactive).

In the case of `Cc1nc2ccccc2c(/C=C/c2ccc(Cl)cc2)c1C(=O)/C=C/c1ccccc1`, the growth is 12.7% (inactive).

As for `O=C(c1ccc2ncc(-c3nc(NC4CC4)ncc3F)n2c1)N1CCOCC1`, the growth was 32.8% (inactive).

On to `COc1ccc(-c2nn(-c3cccc(Cl)c3)cc2-c2c(C#N)c(=O)n3[nH]c(-c4ccccc4)nc3c2C#N)cc1`, for which the growth was 97.6% (inactive).
